From PubChem BioAssay
NPC1 prom act: activators of NPC1 promoter; Huh7 NPC1 promoter luciferase reporter, 24 h; Potency, µM (series often up to 9.22 µM), usual class: activators; 320,000 tested, 2.4% active; note: nearly all actives have a fitted effect of over 60% in size
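Cells: Huh7 expressing luciferase under the NPC1 promoter, 1500/well. Seeded 2 h, compound added, incubated 24 h at 37 °C. Luciferase reagent, 10 min ambient, then luminescence.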
ELG1 genotox: genotoxicity induction in ELG1-luciferase HEK293T cells; HEK293T ELG1-luciferase reporter, luminescence, 16 h; 330,000 tested, 1.3% active; Potency, µM (highest dose often 46 µM), usual class: activators; note: nearly all actives have a fitted effect of over 60% in size
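Genotoxicity was scored as increased ELG1-luciferase reporter signal, measured by ONE-Glo luminescence (30 min, room temperature). Compound or vehicle exposure of the HEK293T reporter cells lasted 16 hr at 37°C.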
FLuc counter: firefly luciferase modulation, counter-screen for miR-21 project. 360,000 tested, 6.9% active. Potency, µM (top dose mostly 57.5 µM), actives largely listed as inhibitors. purified FLuc, Km substrates, luminescence inhibition. P08659; note: nearly all actives have a fitted effect of over 55% in size
Target sequence (P08659 whole entry, looked up): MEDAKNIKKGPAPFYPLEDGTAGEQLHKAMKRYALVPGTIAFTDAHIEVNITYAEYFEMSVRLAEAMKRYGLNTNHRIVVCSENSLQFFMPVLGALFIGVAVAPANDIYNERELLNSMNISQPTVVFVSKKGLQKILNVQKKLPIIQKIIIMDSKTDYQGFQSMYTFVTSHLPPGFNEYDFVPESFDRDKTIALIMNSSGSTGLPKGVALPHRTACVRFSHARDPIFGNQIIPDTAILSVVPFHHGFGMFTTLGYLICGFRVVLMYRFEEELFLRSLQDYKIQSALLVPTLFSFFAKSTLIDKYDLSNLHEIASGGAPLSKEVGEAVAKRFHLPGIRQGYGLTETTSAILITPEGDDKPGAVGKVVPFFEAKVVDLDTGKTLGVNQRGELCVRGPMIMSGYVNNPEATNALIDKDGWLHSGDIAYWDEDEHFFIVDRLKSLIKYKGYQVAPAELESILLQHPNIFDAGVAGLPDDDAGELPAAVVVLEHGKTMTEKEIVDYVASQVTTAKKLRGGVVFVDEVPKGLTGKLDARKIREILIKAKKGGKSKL
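Purified P. pyralis luciferase, 10 nM final, with Km-level 10 uM D-luciferin and 10 uM ATP in 50 mM Tris acetate pH 7.5, 10 mM Mg acetate, 0.01% Tween-20, 0.05% BSA; 6-point qHTS titration about 60 µM downward; luminescence read.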
SMN2 splice up: SMN2 splice variant enhancement; HEK293 SMN2-luciferase splicing reporter, luminescence, 30-36 h; Potency, µM (highest dose often 46.1 µM), actives largely listed as activators; 210,000 tested, 2.8% active; AID 1458; note: nearly all actives have a fitted effect of over 55% in size
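qHTS luciferase splicing reporter: luminescence rises when SMN2 exon 7 is included in transfected HEK293 cells. Compound exposure lasted 30-36 h at 37C, with 4.5 mM final sodium butyrate as control, followed by a ONE-Glo read.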
Rab9 promoter act: activators of Rab9 promoter. Huh7 Rab9 promoter-luciferase reporter, luminescence, 24 h. Potency, µM (highest dose often 9.22 µM), usual class: activators. 320,000 tested, 2.8% active. AID 485297; note: nearly all actives have a fitted effect of over 60% in size
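Using Huh7 cells stably transfected with Rab9 promoter–luciferase, compounds were incubated 24 h at 37 °C, 5% CO2; luciferase luminescence was read 10 min after reagent addition.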
ELG1 DNA repair: blocks ELG1-dependent DNA repair in HEK293T cells; HEK293T ELG1-luciferase reporter, luminescence, 16 h; DNA damage induced by 5-fluorouridine; Potency, µM (series often up to 46.1 µM), usual class: inhibitors; 330,000 tested, 2.3% active; note: nearly all actives have a fitted effect of over 55% in size
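Reporter activity after DNA damage by 5-fluorouridine is monitored. Compound-treated cells incubate 16 hr at 37 °C, then ONE-Glo is added for 30 min before luminescence reading.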
Numbers stand for hits; . = inactive; ? = inconclusive; / = no result shown. In the library only some 9.2% were active in any assay of this set; here they are far more common. Calls come from the whole dose curve; as a rule, active = well fitted curve in the direction sought with a large enough effect; inconclusive = small, poorly fitted or top-dose-only effect, or another doubt; inactive = no such curve, though single readings can be large; an effect the other way counts as inactive or inconclusive.

SMILES	NPC1 prom act	ELG1 genotox	FLuc counter	SMN2 splice up	Rab9 promoter act	ELG1 DNA repair
Clc1cccc(-c2ccc(CNCc3ccccn3)o2)c1	.	.	?	/	.	.
Cc1cc(OCC(=O)O/N=C(\N)Cc2cccs2)ccc1Br	.	.	?	.	.	.
COCc1c(C#N)c(NCc2cc(OC)c(OC)c(OC)c2)nc(C)c1[N+](=O)[O-]	.	.	.	/	.	16µM
COc1ccc(Cl)cc1C(=O)Nc1ccc2c(c1)OCO2	?	?	24µM	.	?	?
Cc1ccc(-c2nc(CS(=O)CC(=O)NCCN3CCCCCC3)c(C)o2)cc1 (stereo not drawn)	.	.	.	/	.	.
COc1ccc(Cl)cc1NC(=O)C1CCCN(S(=O)(=O)c2ccc3c(c2)CCCC(=O)N3)C1 (stereo not drawn)	/	/	.	/	/	/
COc1ccc(S(=O)(=O)N2CCOC2CNC(=O)C(=O)NCCc2ccc(OC)c(OC)c2)cc1C (stereo not drawn)	.	.	.	.	.	15µM
CCCCN(C(=O)c1cc2c(s1)CCCCC2)c1c(N)n(CC(C)C)c(=O)[nH]c1=O	.	.	.	/	.	.
CCc1cc2c(SCC(=O)NC3CC3)ncnc2s1	/	.	/	/	/	.
CC(NC(=O)c1cccs1)c1nnc(SCc2ccc(Cl)cc2Cl)n1C (stereo not drawn)	.	.	.	.	.	.
Cc1cccc(-n2ncc3c(N4CC(C)CC(C)C4)ncnc32)c1 (stereo not drawn)	2.2µM	2.6µM	5.4µM	?	1.6µM	?
CC(C)NC(=O)N(C)C[C@@H]1Oc2ccc(NC(=O)CCN3CCOCC3)cc2CC(=O)N([C@@H](C)CO)C[C@@H]1C	/	.	/	/	/	?
COc1cccc(/C=C/C(=O)Nc2ccc3[nH]c(=O)[nH]c3c2)c1	.	.	9.53µM	?	.	.
CC(=O)Nc1ccc(NC(=O)COc2ccc(Br)cc2C)cc1	.	.	.	.	.	.
CNC(=S)N/N=C/c1ccc(-c2cccc(C(=O)O)c2)o1	2.2µM	?	6.7µM	/	2.8µM	?
CCCOc1ccc(-c2nc[nH]c2[N+](=O)[O-])cc1	.	.	.	.	.	.
Cc1ccc(-n2c(C)cc(/C=N/NC(=O)c3ccc(CN4CCOCC4)cc3)c2C)cc1	.	.	15µM	.	.	.
O=C(N/N=C\c1ccc([N+](=O)[O-])s1)C1COc2ccccc2O1 (stereo not drawn)	?	.	.	/	1.12µM	?
CCc1noc(C)c1C(=O)Nc1nc(-c2ccccc2)c(C(C)=O)s1	.	.	15µM	/	.	?
COc1ccc(C(=O)Nc2cccc(NC(C)=O)c2)cc1OC	.	.	?	.	.	?
Cn1c(C(=O)NCc2ccccc2Cl)cc2sc(Cl)cc21	/	/	?	28µM	/	/
COc1ccc(CNC(=O)C2=C(C)C(=O)OC23CCCCC3)cc1	/	/	.	/	/	/
Cn1c(/C(C#N)=C/c2ccc(C(F)(F)F)cc2)nc2ccccc21	/	/	6.7µM	.	/	/
C/C(COc1ccccc1)=N\NC(=O)c1nnn(-c2nonc2N)c1CSc1ccccc1	.	.	.	/	.	.
COc1ccc(CNC(=O)c2ccncc2)cc1	.	.	.	/	.	.
SMILES	NPC1 prom act	ELG1 genotox	FLuc counter	SMN2 splice up	Rab9 promoter act	ELG1 DNA repair
C/C(=N\NC(=O)C1(C)CC1(Br)Br)c1cccc(NC(=O)c2ccc(C)o2)c1 (stereo not drawn)	.	.	.	/	.	7.3µM
CC(C)CCn1c(SCc2ccc(F)cc2Cl)nc2ccsc2c1=O	/	/	.	/	/	/
CCCNC(=O)COC(=O)/C(C#N)=C/c1cc(C)n(CCC)c1C	.	.	.	.	.	.
COc1cccc(-c2nnc3sc(-c4cccs4)nn23)c1	3.2µM	.	?	?	2.8µM	.
CCCCn1c(=N)c(S(=O)(=O)c2ccc(Cl)cc2)cc2c(=O)n3cccc(C)c3nc21	/	/	.	.	/	/
COc1ccc(CCNC(=O)C(=O)NCC2OCCN2S(=O)(=O)c2ccc3c(c2)OCCO3)cc1 (stereo not drawn)	.	.	.	/	.	?
COc1ccc(-n2nc(C)cc2N)cc1	.	.	.	/	.	?
COc1cc(-c2cc(=O)c3ccccc3o2)ccc1O	.	15µM	?	?	?	?
CCCc1cc(C(=O)NC2CCCC2)no1	?	10µM	?	13µM	?	?
Cc1cc(C)cc(C(=O)NC(=S)Nc2ccc3c(c2)OCCO3)c1	?	?	6.75µM	/	?	?
CC(=O)C(Cc1cccc(F)c1)(Cc1cccc(F)c1)C(C)=O	.	.	.	.	.	.
O=c1cc(-c2c(F)c(F)c(F)c(F)c2F)oc2ccccc12	.	.	.	.	.	.
Cc1ccccc1OCC(=O)NNC(=S)NC(=O)c1ccccc1[N+](=O)[O-]	.	.	.	.	.	.
CC1=NN(c2ccccc2)C(=O)/C1=C\c1c(C)[nH]n(-c2ccccc2)c1=O	.	.	?	.	.	.
COc1cccc(C(=O)Nc2ccccc2OCc2cc(=O)n3ccccc3n2)c1	/	/	.	/	/	/
CCCn1c(C)cc(/C=C(\C#N)C(=O)OCC(=O)NC(=O)NC(C)(C)C)c1C	.	.	17µM	.	.	.
Cc1nn(-c2ccccc2)c(C)c1/C=N/NC(=O)c1ccccc1NS(=O)(=O)c1cccs1	.	.	10.7µM	.	.	.
COc1ccc(-c2cc(C(=O)NCc3cccnc3)no2)cc1	?	.	12µM	.	?	?
COc1ccc(CNC(=O)C(C#N)c2nc3ccccc3nc2N2CCCC2)cc1 (stereo not drawn)	.	.	.	.	.	5.8µM
Cc1ccc(NC(=O)c2sc3nc(CCl)[nH]c(=O)c3c2C)c(C)c1	.	?	9.5µM	?	?	?
C/C(=N\OC(=O)NC1CCCCC1)c1sc(-c2ccccc2)nc1C	.	.	?	.	.	?
CCN(C(=O)C1=COCCO1)c1nc2c(C)cccc2s1	.	21µM	15µM	/	?	?
Cc1ccc(C)c(NC(=O)C2CC3CCC2C3)c1 (stereo not drawn)	.	.	?	/	.	?
Cc1nc2sccn2c(=O)c1S(=O)(=O)NCc1ccc(F)cc1	/	/	.	/	/	/
COc1cc(NC(=S)NC(=O)c2ccco2)ccc1NC(=O)C(C)C	.	.	?	.	.	?
SMILES	NPC1 prom act	ELG1 genotox	FLuc counter	SMN2 splice up	Rab9 promoter act	ELG1 DNA repair
O=C(Nc1cccc(S(=O)(=O)N2CCCCCC2)c1)C1CCN(C(=O)c2ccc(Cl)cc2)CC1	.	.	.	/	.	?
Cc1ncoc1C(=O)Nc1nccs1	.	.	.	/	.	.
Cc1ccc(Cn2ccc(NC(=O)c3nn(C)cc3Cl)n2)cc1	?	.	21.3µM	.	?	?
Cc1cc(N/N=C/c2ccco2)c2ccccc2n1	.	.	.	.	.	.
CCN1C(=O)/C(=C2/C=Cc3ccccc3N2C)OC1=S	2.5µM	?	?	?	3.5µM	?
O=C1NC(=S)N(C(=O)c2ccc(F)cc2)/C1=C/c1ccccc1	.	.	?	.	.	.
O=S(=O)(Nc1cccc(-c2ccc(N3CCOCC3)nn2)c1)c1cc(C(F)(F)F)ccc1Cl	/	/	5.4µM	/	/	/
CCOc1ccc(NC(=O)Nc2cccc(C)n2)cc1	3.55µM	.	?	.	2.51µM	?
Cc1ccc(-c2cc(C(=O)N3CCN(c4ccccc4O)CC3)c3ccccc3n2)cc1	?	.	2.4µM	/	?	?
